{"source": "the OligoGym collection", "data": [{"target": "SLC12A6", "experiment": "pooled miR-30 sensor sort-seq; sequence = guide strand", "conditions": "shRNA", "values": [{"sequence": "TTGTTAACTATAACCTCGTTGA", "sensor-assay potency score (higher = more potent)": -0.0795}, {"sequence": "TATCAAAATATTCATCTCCTTC", "sensor-assay potency score (higher = more potent)": -0.342}, {"sequence": "TTTTTGAAGAAGTAGAGGCTGC", "sensor-assay potency score (higher = more potent)": 0.521}, {"sequence": "TTTTAGTGTGTGGAGGTCCTTC", "sensor-assay potency score (higher = more potent)": -0.634}, {"sequence": "TTCTTTAGTAAGATGAAGCTGT", "sensor-assay potency score (higher = more potent)": 0.156}, {"sequence": "TATTGAGATAAGCATTTCGAGC", "sensor-assay potency score (higher = more potent)": -1.39}, {"sequence": "TACTGTTGTCTTCTAATTGGGC", "sensor-assay potency score (higher = more potent)": -0.548}, {"sequence": "TGTACTTGTAGATCATACCAGC", "sensor-assay potency score (higher = more potent)": -0.605}, {"sequence": "TTACTCGGGAACTAGATCGAGA", "sensor-assay potency score (higher = more potent)": -0.428}, {"sequence": "TAAGTCTTCATCTAGTTTCAGT", "sensor-assay potency score (higher = more potent)": -0.702}, {"sequence": "TTGTCTCTGAGAACAACCCCTT", "sensor-assay potency score (higher = more potent)": -0.146}, {"sequence": "TAGCTTGTAGCAGCCTCGGTGC", "sensor-assay potency score (higher = more potent)": -1.11}]}, {"target": "SLC13A5", "experiment": "pooled miR-30 sensor sort-seq; sequence = guide strand", "conditions": "shRNA", "values": [{"sequence": "TTGTCCACCAGCTCCAGGCCGG", "sensor-assay potency score (higher = more potent)": -0.842}, {"sequence": "TTTCTTGCTCTCTAGCCCGCAG", "sensor-assay potency score (higher = more potent)": -0.697}, {"sequence": "TATGACTCCTGTTTTCACCATG", "sensor-assay potency score (higher = more potent)": -1.13}, {"sequence": "TTGACAGCCAAAAACACACAGA", "sensor-assay potency score (higher = more potent)": -0.786}, {"sequence": "TACACAACCTCTTCCGCTCTTG", "sensor-assay potency score (higher = more potent)": -0.374}, {"sequence": "TTATGTTCATTATGACTCCTGT", "sensor-assay potency score (higher = more potent)": 0.0164}, {"sequence": "TACTGGACACACACCTGCCTGG", "sensor-assay potency score (higher = more potent)": -0.809}, {"sequence": "TTTTTCTTGCTCTCTAGCCCGC", "sensor-assay potency score (higher = more potent)": -0.694}]}]}
